Compounds without any hit were thinned out: in the full panel of roughly 79,000, 15% have a hit. The source made the active and inactive calls. Cut-off read from the data, not from the text of the source: active = growth inhibition above about 70%; inactive = the rest.
What was measured:
[1] = NCI Yeast Anticancer Drug Screen. Data for the wt2 strain (AID 169);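 note: 0% = growth of vehicle-treated yeast cultures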; details: S. cerevisiae wt2 strain growth inhibition, hits give high values
In short: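 Treated yeast vs. vehicle-treated yeast: growth inhibition determined.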

[2] = NCI Yeast Anticancer Drug Screen. Data for the mlh1 strain (AID 171);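 note: 0% = growth of vehicle-treated control cultures of the same strain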; details: S. cerevisiae mlh1 strain growth inhibition, hits give high values
In short: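 A yeast strain with a defined genetic lesion serves as the test organism. Cultures receive compound or vehicle, and growth is measured.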

[3] = NCI Yeast Anticancer Drug Screen. Data for the sgs1 strain (AID 173);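 note: 0% = growth of vehicle-only control cultures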; details: S. cerevisiae sgs1 mutant, hits give high values
In short: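 A genetically defined yeast mutant is incubated with the test compound, and its growth is compared to that of the same strain given vehicle.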

[4] = NCI Yeast Anticancer Drug Screen. Data for the mlh1 rad18 strain (AID 175); details: S. cerevisiae mlh1 rad18 strain growth inhibition, hits give high values
In short: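 Steps: expose repair-defective yeast to compound; measure growth; express inhibition against vehicle-treated controls.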

[5] = NCI Yeast Anticancer Drug Screen. Data for the rad18 strain (AID 177); details: S. cerevisiae rad18 mutant growth inhibition, hits give high values
In short: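 Measured value is growth inhibition of a yeast strain bearing a DNA repair alteration, referenced to vehicle-treated cells.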

[6] = NCI Yeast Anticancer Drug Screen. Data for the rad52 strain (AID 147);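 note: 0% = growth of vehicle-treated control cultures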; details: S. cerevisiae rad52 mutant growth inhibition, hits give high values
In short: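 Here a repair-compromised yeast strain receives each compound; its growth is then quantified and normalised to vehicle-only controls.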

[7] = NCI Yeast Anticancer Drug Screen. Data for the wt1 strain (AID 149);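 note: 0% = growth of vehicle-treated wt1 cultures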; details: S. cerevisiae wt1 strain (SPY 50644) growth inhibition, hits give high values
In short: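 Readout: yeast growth inhibition, normalised to vehicle controls, in the wt1 strain exposed to test compounds.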

[8] = NCI Yeast Anticancer Drug Screen. Data for the rad50EPP+ strain (AID 151);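 note: 0% = growth of vehicle-treated control cultures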; details: S. cerevisiae rad50 mutant strain, hits give high values
In short: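 Read-out is yeast growth inhibition relative to vehicle; cells used were the rad50EPP+ strain.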

[9] = NCI Yeast Anticancer Drug Screen. Data for the mgt1 strain (AID 153); details: S. cerevisiae mgt1 mutant growth inhibition, hits give high values
In short: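 Measured: inhibition of mgt1 yeast growth by compound, normalized to vehicle-treated cultures.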

[10] = NCI Yeast Anticancer Drug Screen. Data for the rad50 strain (AID 155);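 note: 0% = growth of vehicle-only cultures of the same strain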; details: S. cerevisiae rad50 strain growth inhibition, hits give high values
In short: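 Compounds were tested on a yeast strain with an engineered DNA damage repair alteration; the reported value is growth inhibition normalised to vehicle treatment.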

[11] = NCI Yeast Anticancer Drug Screen. Data for the mec2-1 strain (AID 157); details: S. cerevisiae mec2-1 strain, hits give high values
In short: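 Using mec2-1 yeast: add compound, measure growth, express inhibition versus vehicle-treated cultures.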

[12] = NCI Yeast Anticancer Drug Screen. Data for the rad14 strain (AID 159);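 note: 0% = growth of vehicle-treated control cultures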; details: S. cerevisiae rad14 strain growth inhibition, hits give high values
In short: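 Compound-treated yeast with a defined DNA-repair lesion; growth inhibition normalised to vehicle-treated cultures.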

[13] = NCI Yeast Anticancer Drug Screen. Data for the sgs1 mgt1 strain (AID 161);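 note: 0% = growth of cultures given vehicle only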; details: S. cerevisiae sgs1 mgt1 strain, hits give high values
In short: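 Yeast cells carrying a defined DNA-repair defect were exposed to test compounds. Growth inhibition was measured relative to vehicle-treated controls.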

[14] = NCI Yeast Anticancer Drug Screen. Data for the CLN2oe strain (AID 163);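 note: 0% = growth of vehicle-only control cultures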; details: S. cerevisiae CLN2oe strain, hits give high values
In short: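 Whole-cell yeast growth assay. A strain engineered for altered cell-cycle control received compound, and inhibition relative to vehicle-treated cultures was recorded.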

[15] = NCI Yeast Anticancer Drug Screen. Data for the cln2 rad14 strain (AID 165);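 note: 0% = growth equal to vehicle treated cultures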; details: S. cerevisiae cln2 rad14 strain, hits give high values
In short: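 Yeast strain cln2 rad14, bearing defects in cell cycle control and DNA repair, serves as the test system; values reflect growth inhibition compared with vehicle.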

[16] = NCI Yeast Anticancer Drug Screen. Data for the bub3 strain (AID 167); details: S. cerevisiae bub3 mutant strain, hits give high values
In short: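 Growth of a checkpoint-deficient yeast mutant is measured after compound exposure. Values represent inhibition relative to vehicle.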

[17] = at 5.0 µM (retest, dose inferred, filed as 0.5)
[18] = at 50.0 µM (retest, dose inferred, filed as 5.0)

Measured: growth inhibition

Cc1c(Cl)c(C)c(Cl)c(O)c1Cl
active: [1]; at 33.0 µM 92% | [1]; at 100.0 µM 99% | [2]; at 33.0 µM 91% | [2]; at 100.0 µM 99% | [3]; at 33.0 µM 95% | [3]; at 100.0 µM 99% | [4]; [18] 97% | [4]; at 50.0 µM 72.2% | [5]; at 100.0 µM 97%
inactive: [1]; at 1.2 µM -25% | [1]; at 3.7 µM -20% | [1]; at 11.0 µM 14% | [2]; at 1.2 µM 8% | [2]; at 3.7 µM -4% | [2]; at 11.0 µM 29% | [3]; at 1.2 µM 15% | [3]; at 3.7 µM 9% | [3]; at 11.0 µM 34% | [4]; [17] 33% | [5]; at 1.2 µM -26% | [5]; at 3.7 µM -4% | [5]; at 11.0 µM -25% | [5]; at 33.0 µM 65%

COC(=O)C(Cc1c[nH]c2ccccc12)N1CN(C)c2ccccc2C1=O (stereo not drawn)
active: [6]; at 100.0 µM 99% | [9]; at 100.0 µM 99% | [10]; at 100.0 µM 99% | [11]; at 100.0 µM 99% | [12]; at 100.0 µM 99% | [13]; at 50.0 µM 97.8% | [14]; at 100.0 µM 99% | [15]; at 50.0 µM 70.5% | [16]; at 100.0 µM 99% | [1]; at 100.0 µM 99% | [2]; at 100.0 µM 99% | [3]; at 100.0 µM 99% | [5]; at 100.0 µM 99%
inactive: [6]; at 1.2 µM 7% | [6]; at 3.7 µM 2% | [6]; at 11.0 µM 0% | [6]; at 33.0 µM 3% | [7]; at 1.2 µM 7% | [7]; at 3.7 µM -3% | [7]; at 11.0 µM -4% | [7]; at 33.0 µM -4% | [7]; at 100.0 µM 60% | [8]; at 1.2 µM 9% | [8]; at 3.7 µM 0% | [8]; at 11.0 µM -3% | [8]; at 33.0 µM 1% | [8]; at 100.0 µM 16% | [9]; at 1.2 µM 49% | [9]; at 3.7 µM -1% | [9]; at 11.0 µM -1% | [9]; at 33.0 µM 5% | [10]; at 1.2 µM 7% | [10]; at 3.7 µM 2% | [10]; [17] 11% | [10]; at 11.0 µM 6% | [10]; at 33.0 µM 2% | [10]; [18] 37% | [10]; at 50.0 µM 57.9% | [11]; at 1.2 µM 5% | [11]; at 3.7 µM -1% | [11]; [17] -17% | [11]; at 11.0 µM -2% | [11]; at 33.0 µM 5% | [11]; [18] 11% | [11]; at 50.0 µM 50.5% | [12]; at 1.2 µM 6% | [12]; at 3.7 µM -9% | [12]; at 11.0 µM -5% | [12]; at 33.0 µM -13% | [13]; [17] -2% | [13]; [18] 60% | [14]; at 1.2 µM 4% | [14]; at 3.7 µM 1% | [14]; at 11.0 µM 3% | [14]; at 33.0 µM 7% | [15]; [17] -4% | [15]; [18] 54% | [16]; at 1.2 µM -6% | [16]; at 3.7 µM -1% | [16]; [17] 13% | [16]; at 11.0 µM 11% | [16]; at 33.0 µM 0% | [16]; [18] 44% | [16]; at 50.0 µM 40.4% | [1]; at 1.2 µM 8% | [1]; at 3.7 µM -2% | [1]; at 11.0 µM -4% | [1]; at 33.0 µM 0% | [2]; at 1.2 µM 2% | [2]; at 3.7 µM 0% | [2]; at 11.0 µM 0% | [2]; at 33.0 µM 6% | [3]; at 1.2 µM 3% | [3]; at 3.7 µM 2% | [3]; at 11.0 µM 1% | [3]; at 33.0 µM 8% | [5]; at 1.2 µM -8% | [5]; at 3.7 µM -3% | [5]; at 11.0 µM 3% | [5]; at 33.0 µM 18%

Source: PubChem BioAssay (NCI)
